Out of some 1,000 compounds screened, about 570 (57%) were called active. The rule behind the calls is not given here. So high a share suggests a set chosen from earlier hits. The sample as a whole holds a higher share of actives than the screen did.
molecular target: Potassium voltage-gated channel subfamily KQT member 2 (Rattus norvegicus) (UniProt O88943); test: blockers of KCNQ2 thallium flux – cell-based, confirmation (AID 493025); details: KCNQ2-expressing cells, at 10 µM, active compounds read low;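 note: 0% = vehicle wells and values are ratio percent relative to vehicle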
Sequence (O88943 whole entry, looked up): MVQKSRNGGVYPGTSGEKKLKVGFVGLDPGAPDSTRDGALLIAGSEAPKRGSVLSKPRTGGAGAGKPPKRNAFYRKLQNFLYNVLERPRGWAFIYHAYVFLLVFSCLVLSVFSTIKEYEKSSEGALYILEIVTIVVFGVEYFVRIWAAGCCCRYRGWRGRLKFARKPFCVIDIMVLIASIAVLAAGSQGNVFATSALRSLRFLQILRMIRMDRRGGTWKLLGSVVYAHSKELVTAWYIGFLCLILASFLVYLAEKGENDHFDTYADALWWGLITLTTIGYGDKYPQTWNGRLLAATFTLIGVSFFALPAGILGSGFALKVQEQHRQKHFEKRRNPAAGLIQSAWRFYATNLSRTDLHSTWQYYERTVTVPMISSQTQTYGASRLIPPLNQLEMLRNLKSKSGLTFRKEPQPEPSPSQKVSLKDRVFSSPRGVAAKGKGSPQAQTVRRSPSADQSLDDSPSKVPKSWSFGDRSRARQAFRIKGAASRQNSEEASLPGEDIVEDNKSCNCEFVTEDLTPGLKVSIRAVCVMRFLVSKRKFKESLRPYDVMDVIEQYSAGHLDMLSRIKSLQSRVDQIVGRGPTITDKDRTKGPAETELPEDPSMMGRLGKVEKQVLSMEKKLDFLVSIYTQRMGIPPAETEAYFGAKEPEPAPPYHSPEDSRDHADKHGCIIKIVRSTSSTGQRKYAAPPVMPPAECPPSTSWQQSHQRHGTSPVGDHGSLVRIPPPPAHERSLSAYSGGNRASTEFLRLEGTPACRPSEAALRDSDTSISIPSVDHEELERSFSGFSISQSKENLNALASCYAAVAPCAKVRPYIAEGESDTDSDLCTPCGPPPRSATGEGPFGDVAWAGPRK

Compound	activity change, negative = inhibition
O=C(NC(c1ccc(Cl)cc1)P(=O)(Oc1ccccc1)Oc1ccccc1)OCc1ccccc1 (configuration not stated)	-23% (active)
CN(C)CC1Oc2ccccc2OC1(O)c1ccccc1 (configuration not stated)	-32% (active)
